# Laboratory results from article PMC8384837, “Expanding the binding specificity for RNA recognition by a PUF domain”.
# Numbering of substitutions follows the chain as printed.
# Tests used:
# Experiment in all cases: yeast three-hybrid, YBZ-1, SC-Leu-His + 0.5 mM 3-AT, 4 days
# Conditions in all cases: tags: N-Gal4 AD-HA kept; label: inside an RPR1-promoter hybrid RNA with tandem MS2 sites; ssRNA
# PUM1 PUF domain R6-HFR = molecular target: T1, PUM1 PUF domain R6-HFR (Homo sapiens, UniProt Q14671 828-1176, N1043H;Y1044F;Q1047R)
# T1 sequence: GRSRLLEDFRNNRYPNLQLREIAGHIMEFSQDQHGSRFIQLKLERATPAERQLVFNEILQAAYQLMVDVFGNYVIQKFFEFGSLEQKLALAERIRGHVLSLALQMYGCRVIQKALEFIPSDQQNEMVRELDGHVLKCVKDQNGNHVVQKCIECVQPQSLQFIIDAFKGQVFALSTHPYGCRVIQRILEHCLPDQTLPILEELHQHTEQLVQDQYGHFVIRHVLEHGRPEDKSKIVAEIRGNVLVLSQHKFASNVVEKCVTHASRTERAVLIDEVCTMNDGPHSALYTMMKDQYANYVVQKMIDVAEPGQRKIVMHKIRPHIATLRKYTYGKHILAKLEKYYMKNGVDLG
# Method in brief: (§1)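 Pumilio-1 PUF domain libraries, randomized at the three base-contacting residues of each repeat, were co-expressed with matching RNA elements from a centromeric plasmid in strain YBZ-1, which carries a LexA–MS2 coat fusion and a HIS3 reporter. Transformants grew for four days on SC-Leu (input) or on SC-Leu-His + 0.5 mM 3-AT (selection), and the repeat regions were PCR-amplified and Illumina-sequenced. The interaction score is the log change in variant frequency from input to selection. That logarithm is base 2, with a pseudocount of 1 where a variant was absent.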
# PUM1 PUF domain R1-GGQ = PUM1 PUF domain R1-GGQ (Homo sapiens, UniProt Q14671 828-1176, S863G;R864G)
# Method in brief: as §1
# PUM1 PUF domain R1-YLR = PUM1 PUF domain R1-YLR (Homo sapiens, UniProt Q14671 828-1176, S863Y;R864L;Q867R)
# Method in brief: as §1
# PUM1 PUF domain R8-TWK = PUM1 PUF domain R8-TWK (Homo sapiens, UniProt Q14671 828-1176, N1122T;Y1123W;Q1126K)
# Method in brief: as §1
# PUM1 PUF domain R2-LWV = PUM1 PUF domain R2-LWV (Homo sapiens, UniProt Q14671 828-1176, N899L;Y900W;Q903V)
# Method in brief: as §1
# PUM1 PUF domain R2-QWL = PUM1 PUF domain R2-QWL (Homo sapiens, UniProt Q14671 828-1176, N899Q;Y900W;Q903L)
# Method in brief: as §1
# PUM1 PUF domain R2-RKV = PUM1 PUF domain R2-RKV (Homo sapiens, UniProt Q14671 828-1176, N899R;Y900K;Q903V)
# Method in brief: as §1
# PUM1 PUF domain R6-IFS = molecular target: T2, PUM1 PUF domain R6-IFS (Homo sapiens, UniProt Q14671 828-1176, N1043I;Y1044F;Q1047S)
# T2 sequence: T1 sequence with H216I, R220S
# Method in brief: as §1
# PUM1 PUF domain R6-AWG = molecular target: T3, PUM1 PUF domain R6-AWG (Homo sapiens, UniProt Q14671 828-1176, N1043A;Y1044W;Q1047G)
# T3 sequence: T1 sequence with H216A, F217W, R220G
# Method in brief: as §1
# PUM1 PUF domain R5-RFK = PUM1 PUF domain R5-RFK (Homo sapiens, UniProt Q14671 828-1176, C1007R;R1008F;Q1011K)
# Method in brief: as §1
# PUM1 PUF domain R8-TWK, sequence (Q14671 828-1176 N1122T/Y1123W/Q1126K): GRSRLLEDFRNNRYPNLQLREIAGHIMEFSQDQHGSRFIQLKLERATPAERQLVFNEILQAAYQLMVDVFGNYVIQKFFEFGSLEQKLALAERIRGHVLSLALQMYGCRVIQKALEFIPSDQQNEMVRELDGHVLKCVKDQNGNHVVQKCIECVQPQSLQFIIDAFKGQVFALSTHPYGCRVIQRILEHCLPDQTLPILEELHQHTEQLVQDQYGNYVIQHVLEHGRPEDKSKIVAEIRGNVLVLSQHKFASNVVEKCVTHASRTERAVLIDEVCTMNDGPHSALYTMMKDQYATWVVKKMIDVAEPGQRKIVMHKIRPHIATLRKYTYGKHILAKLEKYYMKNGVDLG
sequence,measurement,setting,value
GGCUAGAACUAGUGGAUCCCCCGGCGCCCGGCGGCUCGAGCCCGGGUAAGUGCAAAUAGUCUGCAUGCCGCCGGGCGCCAUGCCUGCAGGUCGACUCUAGAAAACAUG,binding signal,PUM1 PUF domain R6-HFR,2.56 log2 enrichment (interaction score)
GGCUAGAACUAGUGGAUCCCCCGGCGCCCGGCGGCUCGAGCCCGGGUAAGUGUAAAUCGUCUGCAUGCCGCCGGGCGCCAUGCCUGCAGGUCGACUCUAGAAAACAUG,binding signal,PUM1 PUF domain R1-GGQ,1.77 log2 enrichment (interaction score)
same,binding signal,PUM1 PUF domain R1-YLR,3.95 log2 enrichment (interaction score)
GGCUAGAACUAGUGGAUCCCCCGGCGCCCGGCGGCUCGAGCCCGGGUAAGGGUAAAUAGUCUGCAUGCCGCCGGGCGCCAUGCCUGCAGGUCGACUCUAGAAAACAUG,binding signal,PUM1 PUF domain R8-TWK,3.33 log2 enrichment (interaction score)
GGCUAGAACUAGUGGAUCCCCCGGCGCCCGGCGGCUCGAGCCCGGGUAAGUGUAAAAAGUCUGCAUGCCGCCGGGCGCCAUGCCUGCAGGUCGACUCUAGAAAACAUG,binding signal,PUM1 PUF domain R2-LWV,4.15 log2 enrichment (interaction score)
same,binding signal,PUM1 PUF domain R2-QWL,5.92 log2 enrichment (interaction score)
same,binding signal,PUM1 PUF domain R2-RKV,3.51 log2 enrichment (interaction score)
GGCUAGAACUAGUGGAUCCCCCGGCGCCCGGCGGCUCGAGCCCGGGUAAGUGUAAAUGGUCUGCAUGCCGCCGGGCGCCAUGCCUGCAGGUCGACUCUAGAAAACAUG,binding signal,PUM1 PUF domain R1-YLR,2.04 log2 enrichment (interaction score)
GGCUAGAACUAGUGGAUCCCCCGGCGCCCGGCGGCUCGAGCCCGGGUAAGUGUAAAGAGUCUGCAUGCCGCCGGGCGCCAUGCCUGCAGGUCGACUCUAGAAAACAUG,binding signal,PUM1 PUF domain R2-RKV,4.57 log2 enrichment (interaction score)
GGCUAGAACUAGUGGAUCCCCCGGCGCCCGGCGGCUCGAGCCCGGGUAAGUGAAAAUAGUCUGCAUGCCGCCGGGCGCCAUGCCUGCAGGUCGACUCUAGAAAACAUG,binding signal,PUM1 PUF domain R6-IFS,5.65 log2 enrichment (interaction score)
same,binding signal,PUM1 PUF domain R6-AWG,2.57 log2 enrichment (interaction score)
GGCUAGAACUAGUGGAUCCCCCGGCGCCCGGCGGCUCGAGCCCGGGUAAGUGUUAAUAGUCUGCAUGCCGCCGGGCGCCAUGCCUGCAGGUCGACUCUAGAAAACAUG,binding signal,PUM1 PUF domain R5-RFK,5.38 log2 enrichment (interaction score)
